Data from the supplement of paper PMC10338343.
± gives the standard deviation.

These sequences were tested on MILI (PIWIL2) piRISC loaded with piRNA #1 (26 nt) (assay: pre-steady-state target cleavage rate (min^-1); guide: piRNA #1 5'p-UGAGGUAGUAGGUUGUAUAGUAUCCA; MIWI and MILI are mouse PIWI proteins and EfPiwi is from a freshwater sponge; tags in brackets are library labels; higher = faster piRNA-guided slicing of the target). Details: auxiliary factor: 500 nM mouse GTSF1.
How it was run: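 Cleave-'n-Seq used a transcribed, DNA-blocked target RNA library at 0.1 nM and active affinity-purified piRISC with one synthetic guide at 1 nM, with or without 500 nM GTSF1 partner protein, in HEPES–potassium acetate buffer at 33 °C for 0–8 or 0–960 min. Uncleaved targets were sequenced and normalised to depth and to weakly complementary targets, and three trials were pooled with k3 capped at 0.0001 min^-1. The pre-steady-state cleavage rate was estimated by a burst-and-steady-state fit.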

Sequence	pre-steady-state target cleavage rate
GGAGACCUAUGUAUUCUACCUACUACCUCA	0.0111 ± 0.0026
GGAGACCUUACUAUAGAACCUACUACGUCA	0.0503 ± 0.012
GGAGACCUAUGAUUACAACCUACUACCGUCA	0.00492 ± 0.0022
GGAGACCUAACUAUACAUCCUUCUACCUCA	0.0117 ± 0.0069
GGAGACCUAUGAAUACAACCUACUACUCUCA	0.00959 ± 0.002
GGAGACCUAUGUAUACAACCUACUUCCUCA	0.0381 ± 0.0071
GGAGACCUAUGUAAACAACCUACUACCUCA	0.0131 ± 0.0032
GGAGACCUAUGUUUACAUCCUACUACCUCA	0.0197 ± 0.0031
GGAGACCUAUGAUAUGUGCCUACUACCUCA	< 0.0001
GGAGAGGAUACUUUAGAACCUACUACCUCA	0.153 ± 0.0078
GGAGACCUAUGAUAACAACCUACCACCUCA	0.00342 ± 0.0032
GGAGACCUAUGAUAUCAACCUAGCUACCUCA	0.00339 ± 0.0024
GGAGACCUUACUAUACAACGUACUACCACA	0.0216 ± 0.0046
GGAGACCUUACUAUUCAACCUACUACCUGA	0.0942 ± 0.014
GGAGAGGAUUGAAUACAACCUACUACCUCA	0.0664 ± 0.0088
GGAGACCUAACUAUUCAACGUACUACCUCA	0.0113 ± 0.0053
GGAGACCUAUCUAUUCAACCUACUACGUCA	0.0451 ± 0.0089
GGAGACCUAUGAAUACAACCAUCUACCUCA	0.00333 ± 0.0021
GGAGACCUAUGAUUACAACGUACAACCUCA	0.00532 ± 0.0027
GGAGACCUAUGAUUAUCAACCUACUACCUCA	0.00367 ± 0.0025

Sequence	pre-steady-state target cleavage rate
GGAGACCUAUCUCAUACAACCUACUACCUCA	0.0664 ± 0.01
GGAGACCUUACUUUACAACCUACUACGUCA	0.0613 ± 0.011
GGAGACCUAACUAAACAACCUACAACCUCA	0.131 ± 0.029
GGAGACCUAUGAUUCACAACCUACUACCUCA	0.00321 ± 0.0032
GGAGACCUAUGAACUACAACCUACUACCUCA	0.00389 ± 0.0029
GGAGACGUUACUUUACAACCUACUACCUCA	0.141 ± 0.01
GGAGACCUAUGAUAUGUUGCUACUACCUCU [g2:g11:cont:t1U]	< 0.0001
GGAGACCUAUGAAUACAAGCUACUAGCUCA	0.00622 ± 0.0027
GGAGACCUAACUAUACAACCUACUACCGCA	0.197 ± 0.038
GGAGACCUAUCUAUACAACGAACUACCUCA	0.00423 ± 0.0023
GGAGACCUAUGAUAACAAGCUAGUACCUCA	0.00508 ± 0.0032
GGAGACCUAUGAAUACAACCUAGUACCUGA	< 0.0001
GGAGACCUAUGUAUACAAGGAACUACCUCA	0.00296 ± 0.0028
GGAGACCUAUGUAUACACCCUACUACCUCA	0.0161 ± 0.0035
GGAGACCUAUGUAAACAACCUACAACCUCA	0.0135 ± 0.0041
GGAGACCUAUCUAUACAACCUACUAACCUCA	0.143 ± 0.014
GGAGUGCAUUCUAUACAACCUACUACCUCA	0.13 ± 0.011
GGAGACCAUAGUAUACAACCUUCUACCUCA	0.0111 ± 0.0041
GGAGACCUUACUAUUCAACCUACAACCUCA	0.12 ± 0.013
GGAGACCUAUGUAUACAACCUACUUCCUGA	0.00819 ± 0.0021
